Results on 67 compounds are retold here after PubChem BioAssay AID778 (Sanford-Burnham Center for Chemical Genomics, 2007).

About 20,000 (21%) of roughly 96,000 compounds were called active.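 How the source made its calls: active means CYP2C19 inhibition above a set limit at 5 µM in the primary screen (cut at about 50% in these data); inactive means the rest.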 Not all results are given here.

Sequence of Cytochrome P450 2C19 (Homo sapiens) (P33261 whole entry, looked up): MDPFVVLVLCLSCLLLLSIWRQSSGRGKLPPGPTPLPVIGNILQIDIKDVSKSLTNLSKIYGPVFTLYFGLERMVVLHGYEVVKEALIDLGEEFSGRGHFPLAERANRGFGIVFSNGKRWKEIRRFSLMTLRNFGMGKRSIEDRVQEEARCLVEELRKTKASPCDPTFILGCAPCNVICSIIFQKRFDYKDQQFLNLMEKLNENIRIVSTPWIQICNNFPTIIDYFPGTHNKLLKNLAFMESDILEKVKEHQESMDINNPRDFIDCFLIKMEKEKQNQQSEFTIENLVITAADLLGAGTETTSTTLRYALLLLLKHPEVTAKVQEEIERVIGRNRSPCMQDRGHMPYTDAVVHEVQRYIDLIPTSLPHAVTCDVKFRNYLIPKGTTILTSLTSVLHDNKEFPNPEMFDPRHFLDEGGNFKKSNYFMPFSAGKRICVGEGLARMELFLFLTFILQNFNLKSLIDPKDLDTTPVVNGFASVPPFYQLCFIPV

This assay addresses Cytochrome P450 2C19 (Homo sapiens) (UniProt P33261). Kind of assay: blockers of cytochrome P450 2C19 activity – biochemical, luminescence, ADME assay, primary screen (AID 778).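 Further: plate controls were negative control wells for no effect and 2.5 mM tranylcypromine positive control for full effect.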 To be noted: CYP2C19 Supersomes, luciferin-H EGE luminescence, 30 min; at 5 µM; active compounds read high.
By inhibition is commonly meant the drop in the measured response relative to a control, in per cent. Consider `COc1cccc(N(CC(=O)N2CCc3ccccc3C2)S(C)(=O)=O)c1`, for which the inhibition is 31.3% (inactive).

For `Cc1ccc(CNC(=O)c2ccccc2CCc2ccccc2)cc1`, the inhibition is 13.9% (inactive).

In the case of `CCCC(NS(=O)(=O)c1ccc(OC)cc1)C(=O)O` (configuration not stated), the inhibition is -12.7% (inactive).

As to `COC(=O)C(CC(=O)Nc1cc(C)ccc1C)Nc1ccccc1OC` (configuration not stated), the inhibition was 15.3% (inactive).

Turning to `C/C(=N\NC(=O)Cc1ccc(Cl)cc1)c1ccccn1`, the inhibition was 39.5% (inactive).

On to `CCC(C(=O)N1CCOCC1)n1c(C(=O)OC)cc2occc21` (configuration not stated), for which the inhibition was 35.4% (inactive).

On to `Cc1ccc(N2CCN(/N=C/c3cccs3)CC2)cc1`, for which the inhibition is 35.3% (inactive).

Consider `COc1nc(NCc2ccc(Cl)cc2)nc(OC)n1`, for which the inhibition is 58.5% (active).

Consider `Cn1c(=O)c2cn(-c3cccc4ccccc34)cc2n(C)c1=O`, for which the inhibition is 49.2% (inactive).

Take `CC(=O)Nc1ccc(S(=O)(=O)N2CCN(C3CCCCCCC3)CC2)cc1`: the inhibition is 25.7% (inactive).

`Cc1nc2nc(CSc3nc4ccccc4s3)cc(=O)n2[nH]1`: the inhibition was -9.6% (inactive).

On to `CCOc1ccc(C(=O)Nc2ccncc2)cc1`, for which the inhibition is 97.9% (active).

Regarding `CN1CCCc2cc(C#N)c(=O)[nH]c21`, the inhibition was 10.9% (inactive).

As to `COCC(C)n1c(SCc2ccc(C(=O)OC)o2)nc2ccccc2c1=O` (configuration not stated), the inhibition was 96.7% (active).

Take `CN1c2ccccc2-c2nc3ccccc3n2C1c1ccco1` (configuration not stated): the inhibition is 14.2% (inactive).

For `Cc1ccc(-c2nc(COC(=O)c3c(C)noc3C)cs2)cc1`, the inhibition was 54% (active).

Turning to `O=C(O)CSCc1ccc(C(=O)O)o1`, the inhibition is -3% (inactive).

Regarding `Cc1ccc(S(=O)(=O)N2CCC(C(=O)OCC(=O)N3CC(=O)Nc4ccccc43)CC2)cc1`, the inhibition was 62.2% (active).

As for `O=C(CCc1ccc(S(=O)(=O)N2CCOCC2)cc1)Nc1ccc2ccccc2c1`, the inhibition was 62.6% (active).

For the compound `Cc1ccc(NC(=S)N/N=C2/CCCc3c(C)cc(C)cc32)cc1`, the inhibition was -4.5% (inactive).

On to `O=C(CN1CCOCC1)N1CCCc2c1c(=O)oc1ccc(OCc3ccccc3)cc21`, for which the inhibition is 29.5% (inactive).

Consider `Cn1ncc(Br)c1C(=O)NCc1cccs1`, for which the inhibition was 11.1% (inactive).

`COc1cccc2c1OCC(C(=O)NCc1ccc(Cl)cc1Cl)=C2`: the inhibition was 28.2% (inactive).

As to `Cc1ccc(-n2nc3cc(Cl)c(NC(=O)c4ccco4)cc3n2)cc1`, the inhibition is 10.3% (inactive).

Regarding `CCOC(=O)CSc1nnc(CNc2ccc(F)cc2)o1`, the inhibition is 56.5% (active).

With `COC(=O)c1ccc(N(CC(=O)NC2CCCC2)C(=O)CNC(=O)c2ccco2)cc1`, the inhibition was -6.6% (inactive).

`CCCC(=O)Nc1cccc(-c2cn3ccsc3n2)c1`: the inhibition is -11.8% (inactive).

As for `Cc1csc(NC(=O)NC2(C(F)(F)F)Oc3ccccc3O2)n1`, the inhibition was -13.3% (inactive).

For the compound `CCCCOC(=O)Cn1c(=O)n(CC(=O)OCCCC)c2cc(C)ccc21`, the inhibition was 55.8% (active).

Turning to `CC(CCc1ccccc1)NC(=O)c1ccc(Br)o1` (configuration not stated), the inhibition was 57.2% (active).

On to `Cc1cc2nc(C)n(CCCNC(=O)Nc3ccccc3)c2cc1C`, for which the inhibition is 20.3% (inactive).

With `CCOc1ccc(N2C(=O)CC(N(O)c3ccccc3)C2=O)cc1` (configuration not stated), the inhibition is 20.3% (inactive).

Consider `COc1ccc(-c2cc(C(F)(F)F)nc(S(C)(=O)=O)n2)cc1OC`, for which the inhibition was 12.6% (inactive).

Take `Cc1ccc(O)c(NC(=O)COc2cc(C)ccc2C)c1`: the inhibition is -2.7% (inactive).

Regarding `COC(=O)c1oc2ccc(Br)cc2c1NC(C)=O`, the inhibition was 14.7% (inactive).

Take `O=C(NCCc1ccccn1)c1ccc(COc2ccccc2)o1`: the inhibition was 5.8% (inactive).

For the compound `Cc1ccccc1C(OCC(O)CN1CCCCC1CCO)c1ccccc1` (configuration not stated), the inhibition was 18% (inactive).

Consider `C=C(C)C(=O)Nc1cccc(C(C)=O)c1`, for which the inhibition was -1.5% (inactive).

For `COc1ccc(C(CNC(=O)c2cccnc2SC)N2CCOCC2)cc1` (configuration not stated), the inhibition is 11.3% (inactive).

For the compound `COc1cc(/C=C2\SC(=S)N(Nc3ncc(C(F)(F)F)cc3Cl)C2=O)cc(OC)c1OC`, the inhibition was 31.7% (inactive).

For the compound `CC(=O)Cc1nsc(NC(=O)c2ccc(COc3ccc(C)cc3)o2)n1`, the inhibition is 22.2% (inactive).

For `O=C(NCc1cn2ccsc2n1)Nc1cccc(Cl)c1`, the inhibition is 13.3% (inactive).

Turning to `CC(C)OC(=O)C(C#N)c1nc2ccccc2nc1N1CCN(Cc2ccccc2)CC1` (configuration not stated), the inhibition was 30.6% (inactive).

As to `CCOc1ccc2nc(SC(CC)C(=O)Nc3cc(C)on3)sc2c1` (configuration not stated), the inhibition is 0.6% (inactive).

Consider `COc1ccccc1C(=O)C(O)c1ccccc1OC` (configuration not stated), for which the inhibition was 55.8% (active).

For `O=c1[nH]c(=O)n(Cc2ccco2)c2c1C(C(F)(F)F)(C(F)(F)F)N=C(c1ccco1)N2`, the inhibition was -12.6% (inactive).

On to `Cc1ccc(C(C(=O)NC2CCCC2)N(Cc2ccco2)C(=O)CCC(=O)Nc2ccccn2)cc1` (configuration not stated), for which the inhibition is 10.6% (inactive).

Consider `CC(C)=C(NC(=O)c1ccco1)C(=O)NCCc1nc2ccccc2[nH]1`, for which the inhibition was -12.2% (inactive).

Take `O=C(/C=C/c1ccccc1)c1ccoc1`: the inhibition is 35% (inactive).

As for `O=C(Oc1ccc2c(c1)CCC2)N1CCOCC1`, the inhibition was 11.1% (inactive).

For `O=C(COc1ccc2oc3c(c2c1)CCCC3)Nc1ccccn1`, the inhibition is 21.2% (inactive).

As to `CCOC(=O)CSc1nnc(CNC(=O)c2ccco2)n1-c1ccc(F)cc1`, the inhibition is -4.9% (inactive).

With `CCn1c(=O)cc(O)c2ccccc21`, the inhibition is -18.1% (inactive).

As to `Cc1nc2c(-c3ccc(F)cc3)c(C)nn2c(C)c1CCC(=O)NCc1ccco1`, the inhibition is 41.7% (inactive).

On to `Cc1c(CCO)c(=O)[nH]n1C(=O)c1c(F)cccc1F`, for which the inhibition is 10% (inactive).

`Cn1c(CNc2nc(-c3ccccc3)cs2)nnc1SCC(=O)c1ccccc1`: the inhibition is 86.5% (active).

Take `O=C(CC1OC(=O)c2ccccc21)NC1CCCCC1` (configuration not stated): the inhibition is -5.7% (inactive).

With `COc1ccc(C2CC(=O)Nc3cc(C)c(C)cc32)c(OC)c1OC` (configuration not stated), the inhibition is 94.5% (active).

For the compound `COc1ccc(C(=O)Nc2ccc3c(c2)OCO3)cc1OC`, the inhibition is 39.8% (inactive).

As to `CC(C)c1ccc(N2CCN(C(=O)c3ccccc3NC(=O)/C=C(\C(=O)O)c3ccccc3)CC2)cc1`, the inhibition is 21.7% (inactive).

In the case of `O=C(CSC1=NCCS1)Nc1nc(-c2ccccc2)cs1`, the inhibition is 22% (inactive).

Consider `C=CCn1c(CSc2nc3ccccc3s2)nnc1SCC(=O)NCc1ccco1`, for which the inhibition is 24.8% (inactive).

`COc1ccc(C(=O)N(CCN2CCOCC2)CC(=O)NC2CCCC2)cc1OC`: the inhibition is -7.2% (inactive).

Take `COc1ccc(C2CC(c3ccc(C)cc3)Nc3ncnn32)cc1` (configuration not stated): the inhibition is 88.4% (active).

For `COc1ccc2[nH]c(=O)c(CN(Cc3nnnn3CCc3ccccc3)CC3CCCO3)cc2c1` (configuration not stated), the inhibition was 77.7% (active).

In the case of `COc1ccc(C(=O)NCc2cn3ccccc3n2)cc1`, the inhibition was 1.2% (inactive).

For `N#CC1=C(N)Oc2n[nH]c(CSc3ccccc3)c2C12C(=O)Nc1ccccc12` (configuration not stated), the inhibition was 0.5% (inactive).
